# VACV mCherry inh: vaccinia inhibition (mCherry reporter) | hit rate 0.63% among 310,000 | Potency, µM (series often up to 36.5 µM), for the others: top-dose activity change, negative = inhibition, usual class: inhibitors | Vaccinia virus mCherry reporter infection, fluorescence; calls by dose curve; tested in A549 cells; also: potency is read from the fitted curve at half-maximal effect; nearly all actives have a fitted effect of over 35% in size
# FMDV inh: foot and mouth disease virus antiviral activity; Potency, µM (titrated, usually from 57.9 µM), inactives show top-dose activity change, negative = inhibition, usual class: inhibitors; hit rate 1.2% among 410,000; FMDV antiviral cell-based qHTS; calls by dose curve; tested in HEK293T cells; also: read-out not given here; potency is read from the fitted curve at half-maximal effect; nearly all actives have a fitted effect of over 45% in size
# Vaccinia Venus: inhibitors of vaccinia virus (Venus reporter). Vaccinia virus Venus reporter expression, fluorescence. Potency, µM (highest dose often 36.5 µM), without a hit: top-dose activity change, negative = inhibition, most hits filed as inhibitors. hit rate 0.46% among 330,000. AID 720580; calls by dose curve; tested in A549 cells; also: potency is read from the fitted curve at half-maximal effect; nearly all actives have a fitted effect of over 30% in size
# HCMV inh: human cytomegalovirus inhibition; activity change, negative = inhibition, % at 57.5 µM; AID 1259415; HFF cells, HCMV-luciferase reporter, 72 h; hits give low values; hit rate 4.5% among 410,000; in the data active = activity change below about -60%; inconclusive = no clear call, values can overlap the other calls; inactive = above about -39%
#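 Steps: HFFs plated, 16 h 37C; compounds added; HCMV-luciferase added to MOI 1 PFU/cell; 72 h 37C; OneGlo reagent, 5 min room temperature; luminescence read, normalized to controls.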
# HCV inhibitor: HCV inhibition | Huh7.5.1 HCVcc-Cre infection, luciferase reporter, 44 h | hit rate 3.4% among 340,000 | Potency, µM (top dose mostly 41.8 µM), without a hit: top-dose activity change, negative = inhibition, actives largely listed as inhibitors; active = well fitted inhibition curve with a large enough effect; inconclusive = small, poorly fitted or top-dose-only effect, or another doubt; inactive = no such curve, though single readings can be large or run the other way; also: potency is read from the fitted curve at half-maximal effect
#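 Cells (1,000/well) were plated 4 h before compound, then infected with HCVcc-Cre virus (~0.5 moi). After 44 h further culture, infection was read as luciferase luminescence following a 15 min substrate incubation at room temperature.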
# Active calls of the source: *; i = inactive; ? = inconclusive; nt = no result shown; [ ] = dose if it differs, or a comment. In the library only some 7.3% were active in any assay of this set; here they are far more common. % is scaled to controls: 0 for no effect and ±100 for the full control effect.
SMILES,VACV mCherry inh,FMDV inh,Vaccinia Venus,HCMV inh,HCV inhibitor
CN(C(=O)c1ccc2c(c1)N(Cc1ccc(F)cc1)C(=O)c1ccccc1S2(=O)=O)C1CCCCC1,-8%,-7%,-8%,-5,nt
COc1cc(OC)c2nc(-c3cc4c(c(OC)c3)OCCN(C(=O)CC3NC(=O)c5ccccc53)C4)cc(C)c2c1 (stereo unspecified),-10%,-15%,-10%,nt,nt
CCOc1ccc(C(=O)N2CCc3cc(OC)c(OC)cc3C2COc2ccc3c(C)cc(=O)oc3c2)cc1OCC (stereo unspecified),-17%,-26%,-10%,9,nt
Cc1nc2ccn(Cc3cccnc3)c(=O)c2cc1C(=O)NCc1ccc(Cl)cc1,i,-15%,-5%,-19,nt
Brc1ccc(-c2csc(NNC3=NCCCCC3)n2)cc1,nt,29%,nt,?,?
COc1cccc(/C=N/Nc2nc(Nc3ccccc3)nc(-n3nc(C)cc3C)n2)c1O,nt,-23%,?,59,8.9µM*
COc1ccc(-c2cn3nc(N4CCCC(C(=O)Nc5ccccc5OC)C4)sc3n2)cc1 (stereo unspecified),-28%,-4%,-25%,?,nt
CCOC(=O)COc1coc(CN2CCN(c3cccc(Cl)c3)CC2)cc1=O,nt,-12%,nt,?,-6%
O=C(Nc1nnc(C2=COCCO2)o1)c1ccc(Cl)cc1,?,20%,-12%,-39,-1%
Cc1nn(C)c2c1c(-c1ccccc1)cc(=O)n2CC(=O)NC(C)c1ccccc1 (stereo unspecified),1%,-17%,4%,3,nt
C=C(C)CNC(=S)N/N=C/c1ccc(N2CCOCC2)cc1,-4%,-17%,-15%,-78*,?
COc1ccccc1C1Nc2c(sc3nc(C)cc(C)c23)C(=O)N1c1ccccc1 (stereo unspecified),-5%[7.34 µM],36%,-6%[7.34 µM],298,nt
COc1ccc(/C=N\NC(=O)c2cccc(F)c2)cc1COc1ccccc1,-9%,0%,-37%,-86*,-18%
COc1ccc2c(c1)c1nnc(SC)nc1n2Cc1ccccc1,-10%,nt,-10%,nt,nt
COC(=O)C1=C(c2ccc(OCc3ccccc3)cc2)C[C@@H]2CC[C@H]1N2C(=O)NCc1ccccc1,?,?,-23%,-17,10µM*
CCCC(=O)NC(c1cccs1)c1cc(Cl)c2cccnc2c1O (stereo unspecified),-20%,-21%,9%,-114*,3.2µM*
O=C(CCn1c(=O)c2cccn2c2cccnc21)N1CCN(c2ccc(Cl)cc2)CC1,-23%,?,-16%,?,nt
Cc1nc2ccc(S(=O)(=O)NC(C(=O)NCc3ccco3)C(C)C)cc2s1 (stereo unspecified),-6%,-17%,2%,-64*,5%
O=C(CSc1ccc(-c2cccnc2)nn1)Nc1ccc(Br)cc1,?,?,?,?,13µM*
COc1cccc(CNC(=O)C2Cc3cc(S(=O)(=O)N4CCCCCC4)ccc3N2C(C)=O)c1 (stereo unspecified),-8%,-14%,0%,21,nt
O=C(Nc1ccccc1O)c1c(O)c2c([nH]c1=O)CCCC2,18µM*,-16%,?,93,14%
O=c1oc2ccccc2n1CSC1=NCCS1,nt,0%,?,-62*,?
Cc1ccc(C2=Nc3ccccc3N(CC(=O)Nc3ccccc3F)C(=O)C2)cc1C,-2%,11%,-12%,12,nt
Oc1c(Br)cc(/C=N/Nc2ccc(Cl)nn2)cc1Br,-15%,-11%,-9%,-15,37%
O=C(c1ccc2c3c(cccc13)CC2)C1CCCN(Cc2cccnc2)C1 (stereo unspecified),-4%,0%,-6%,-14,22µM*
SMILES,VACV mCherry inh,FMDV inh,Vaccinia Venus,HCMV inh,HCV inhibitor
COc1ccc(NS(=O)(=O)c2cccc(NC(=O)C34CCC(CC3)C4)c2)cc1,i,8%,-18%,-64*,?
COc1ccc(-c2nc(CN3CCC(C(=O)NCCCOC(C)C)CC3)c(C)o2)cc1OC,-7%,4%,-7%,3,nt
O=c1[nH]c(SCc2nc3c(cnn3-c3ccccc3)c(=O)[nH]2)nc2ccccc12,nt,9%,-2%,-92*,?
Cc1ccc(NC(=O)c2cnn(-c3ccccc3)c2C)cc1C,-10%,-41%,-19%,-61*,?
O=C(Cn1c(=O)c2cccn2c2cccnc21)N1CCN(c2ccc(Cl)cc2)CC1,nt,?,nt,nt,13µM*
CNC[C@H](CC1CCCCC1)NC[C@H](CO)NCCc1cccc(C(F)(F)F)c1,?,-16%,20µM*,-100*,?
COc1ccc(NS(=O)(=O)c2cc3[nH]c(=O)c(=O)[nH]c3cc2C)cc1OC,-10%,-8%,-6%,-32,nt
Cc1cc(Nc2cccc(Cl)c2)nc(NCc2ccccc2)n1,nt,?,nt,-77*,?
CC(=O)c1ccc(S(=O)(=O)N2CCN(C(=O)c3ccc(COc4ccccc4)o3)CC2)cc1,-20%,?,?,-61*,?
Cc1cccc(N/C(N)=N/c2nc(C)cc(C)n2)c1,?,-19%,-19%,29,?
CNc1ccccc1C(C)(C)c1cc(-c2ccc(F)cc2)no1,?,?,-24%,-85*,4µM*
COC(=O)c1cccc(NC(=S)NCCC2=CCCCC2)c1,-22%[1.46 µM],-13%,?,?,13µM*
CCCCCCCCN1C(=O)[C@@H](CC(=O)NCCC(C)C)C[C@@]2(C(=O)OC)C1=C[C@H](C(C)(C)C)O[C@@H]2C,nt,nt,nt,1,nt
O=C(Nc1ccc(O)cc1)N1CCOCC1,nt,10%,nt,-9,7%
COC(=O)c1ccccc1NC(=O)c1noc2c1CSc1ccccc1-2,-3%,15%,-9%,-14,nt
O=C(/C=C/c1ccc([N+](=O)[O-])s1)N1CCCC1,?,-7%,13µM*,-31,?
O=C(Nc1ccc2c(c1)OCCO2)C1CCCN(S(=O)(=O)c2cccc3nsnc23)C1 (stereo unspecified),-12%,nt,-8%,-77*,?
COc1ccc(OC)c(NC(=O)c2nc(S(=O)(=O)Cc3ccccc3)ncc2Cl)c1,-1%,7.1µM*,-8%,-99*,?
Cc1cc(C)c(NC(=O)COC(=O)c2cccc3c2C(=O)c2ccccc2C3=O)c(C)c1,?,-2%,-30%,?,?
Cc1ccccc1CSc1cn(CC(=O)N2CCCCCC2)c2ccccc12,-7%,-12%,-7%,44,nt
CC(I)CCC(C)[n+]1cccc(I)c1 (stereo unspecified),-12%,nt,12%,nt,nt
CC(C)C[C@@H]1COc2cc(N3CCCC3)ccc2S(=O)(=O)N1,nt,nt,nt,-6,nt
COc1ccc(C)cc1NC(=O)c1ccoc1C,nt,-12%,-9%,-12,14µM*
COc1ccccc1N1CCN(C(=S)Nc2ccc3nc(N4CCOCC4)cc(C)c3c2)CC1,-19%,?,-18%,4,3.5µM*
CC(C)(C)c1cc(C2=CSC3=NCCN23)cc(C(C)(C)C)c1O,nt,?,nt,nt,5.6µM*
Cc1cccn2c(=O)c(C=O)c(N3CCCCC3)nc12,-7%,-9%,-16%,?,15%

# Bioassay records as filed in PubChem.
